# TDP1 cell noCPT – qHTS for Inhibitors of human tyrosyl-DNA phosphodiesterase 1 (TDP1): qHTS in cells in absence of CPT | DT40 Tdp1-/- hTDP1 cells, no CPT, ATP luminescence, 48 h | Potency, µM (doses to about 46.2 µM), hits mostly inhibitors | actives 15% (n = 420,000) | AID 686978, 2013; further: nearly all actives have a fitted effect of over 55% in size
#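 Cells were dispensed at 400 per well, compounds added by pin tool, plates incubated ≥48 hr at 37 °C, then CellTiter-Glo added for 30 min at room temperature before luminescence reading. Line: DT40 Tdp1-/- complemented with hTDP1; camptothecin omitted.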
# RORgamma inh – ROR gamma (mouse) transcription inhibition; Drosophila S2 Gal4-RORgamma UAS-luciferase reporter, 20 h; actives 5.4% (n = 310,000); Potency, µM (highest dose often 53.6 µM), most hits filed as inhibitors; further: nearly all actives have a fitted effect of over 60% in size
#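 Stably transfected Drosophila Schneider cells are the test system, with ROR gamma fused to Gal4 and luciferase under UAS control; luminescence is read after 20 hr of 700 uM copper sulfate induction at ambient temperature.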
# VP16 counter – counter-screen for ROR gamma inhibitors: Gal4-VP16 reporter; Drosophila S2 Gal4-VP16 UAS-luciferase, luminescence, 20 h; actives 3.5% (n = 310,000); Potency, µM (doses to about 53.6 µM), usual class: inhibitors; AID 2546;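 further: Gal4-VP16 expression switched on by copper sulfate through the metallothionein promoter; nearly all actives have a fitted effect of over 50% in size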
# 12-LOX inh – inhibitors of human 12S-lipoxygenase ALOX12. P18054. purified 12hLO, xylenol orange hydroperoxide absorbance. Potency, µM (series often up to 108 µM), actives largely listed as inhibitors. actives 1.1% (n = 580,000). AID 1671190
#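 Purified human 12hLO at 150 nM in 25 mM Hepes, 0.01% Triton X-100, pH 7.0, preincubated 15 min at room temperature with compound. Reaction started with 40 uM arachidonic acid, 30 min at room temperature. Hydroperoxide measured by Fe-xylenol orange, 573/405 nm absorbance ratio.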
# ELG1 DNA repair – inhibitors of ELG1-dependent DNA repair in HEK293T cells | HEK293T ELG1-luciferase reporter, luminescence, 16 h; DNA damage induced by 5-fluorouridine | Potency, µM (top dose mostly 46.1 µM), hits mostly inhibitors | actives 2.3% (n = 330,000); further: nearly all actives have a fitted effect of over 55% in size
#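 Step one: seed 2,000 cells per well. Step two: pin-transfer compound or DMSO alongside 5-fluorouridine. Step three: incubate 16 hr, 37 °C, 5% CO2. Step four: add ONE-Glo, wait 30 min, read luminescence.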
# TDP1 cell CPT – growth inhibition of DT40 Tdp1-/-;hTDP1 cells with camptothecin (screen for TDP1 inhibitors). AID 686979. chicken DT40 Tdp1-/-;hTDP1 cells + 20 nM CPT, ATP luminescence, 48 h. Potency, µM (top dose mostly 46.2 µM), hits mostly inhibitors. actives 12% (n = 420,000); further: nearly all actives have a fitted effect of over 55% in size
#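 Cell growth measured by CellTiter-Glo luminescence after a minimum 48 h, 37 C compound exposure with 20 nM CPT in Tdp1-knockout DT40 cells stably expressing hTDP1, seeded 400/well; qHTS titration format.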
# A number is an active result; i = inactive; ? = inconclusive; nt = no result given; [ ] = remark or other dose. In the library only some 15% were active in any assay of this set; here they are far more common. The call rests on the fitted dose curve; in most records, active means well fitted curve in the direction sought with a large enough effect; inconclusive means small, poorly fitted or top-dose-only effect, or another doubt; inactive means no such curve, though single readings can be large; an effect the other way counts as inactive or inconclusive.
SMILES,TDP1 cell noCPT,RORgamma inh,VP16 counter,12-LOX inh,ELG1 DNA repair,TDP1 cell CPT
CCN1CCN(c2nc(N)c([N+](=O)[O-])c(Nc3ccc(C)c(C)c3)n2)CC1,16.4µM,i,i,i,i,?
COc1ccc(CCNC(=O)CSc2nnc(-c3ccccc3)o2)cc1OC,i,i,i,i,i,i
Cc1onc(-c2ccccc2)c1C(=O)N/N=C/c1ccco1,i,?,i,i,i,i
Fc1ccccc1-c1nnc([C@H]2CCN(Cc3cccc(Cl)c3)C2)o1,nt,nt,nt,i,nt,nt
CCOC(=O)C1CCCN(CCC(C)c2ccccc2)C1 (stereo not drawn),i,i,i,?,i,i
O=C(Nc1ccc(Cl)cc1)C1CCCCN1S(=O)(=O)c1ccccc1 (stereo not drawn),7.3µM,nt,nt,?,i,?
CCOc1ccccc1OCCCC(=O)Nc1ccc2c(C)cc(=O)oc2c1,nt,nt,nt,i,nt,nt
CC1CCc2c(sc(NC(=O)CSc3nnc(-c4ccccc4)o3)c2C#N)C1 (stereo not drawn),?,i,i,i,i,?
Cc1nc(Sc2ccc(Cl)cc2)c(C#N)c(C)c1[N+](=O)[O-],10.3µM,i,i,i,?,?
COc1cccc(/C=N/NC(=O)c2cccs2)c1,i,i,i,i,?,i
FC(F)(F)c1ccc(CSc2nccn2-c2ccccc2)cc1,?,?,i,i,i,?
O=C1CCN(Cc2ccccc2)CCCC(c2nc(-c3cnccn3)no2)CCN1 (stereo not drawn),nt,nt,nt,i,nt,nt
O=C(Nc1ccc(OC(F)F)cc1)c1nc(S(=O)(=O)Cc2ccccc2F)ncc1Cl,1µM,nt,nt,?,nt,0.45µM
Cn1cc(S(=O)(=O)N2CCCCC2)cc1C(=O)NCc1ccc(Cl)cc1,?,nt,nt,?,nt,18µM
CCOc1ccc(N2C(=O)/C(=C\c3ccccc3OC)S(=O)(=O)C2c2cccc([N+](=O)[O-])c2)cc1 (stereo not drawn),16µM,i,i,i,i,15µM
CCCCCC(=O)N/N=C/c1ccccc1[N+](=O)[O-],i,i,i,i,?,i
Cc1cccnc1NC(=O)c1sc2ccccc2c1Cl,i,8.9µM,8.9µM,i,?,i
COC(=O)c1[nH]c2cc(Cl)ccc2c1C=O,nt,nt,nt,i,nt,nt
CC(C)(C)NC(=O)Cn1cc(S(=O)(=O)Cc2ccc(F)cc2)c2ccccc21,i,nt,nt,i,nt,i
CCOc1ccc(CNC(=O)c2ccccc2NC(=O)c2nsc3ccccc23)cc1,18.4µM,nt,nt,i,nt,20.6µM
CCOc1ccc(NC(=O)CCCc2nc(-c3cccc(OC)c3)no2)cc1,21µM,nt,nt,i,nt,?
Cc1cc(C(c2nnnn2Cc2ccccc2)N2CCOCC2)c(C)n1-c1ccc2c(c1)OCO2 (stereo not drawn),16.4µM,i,i,nt,i,?
CC(=O)Nc1ccc(N=NC2C(=O)N(C(N)=S)N=C2C)cc1 (stereo not drawn),i,5.01µM,8.91µM,i,?,i
CCN1CCN(CC(=O)Nc2sc3c(c2C#N)CCC(C)C3)CC1 (stereo not drawn),18µM,?,i,i,i,?
CCc1ccc(-n2cccc2)cc1,nt,nt,nt,i,nt,nt
O=C(c1ccc(F)c(F)c1)c1cc2cc(Br)ccc2o1,nt,nt,nt,i,nt,nt
CCOc1ccccc1N=c1oc2cc(O)ccc2cc1C(=O)NCC1CCCO1 (stereo not drawn),?,?,?,i,?,11.2µM
COC(=O)[C@]12CCCCC=C1N(Cc1ccccc1)C(=O)[C@H](CC(=O)NCC13CC4CC(CC(C4)C1)C3)C2,?,nt,nt,?,nt,18µM

# Screens as filed in PubChem BioAssay.
